Bioassay records deposited in PubChem BioAssay by several laboratories.
MazEF act – activators of E. coli MazEF toxin-antitoxin RNase; P0AE70; FAM/BHQ RNA-DNA oligo cleavage fluorescence, 5 h; activation, % at 20 µM; 350,000 tested, 0.32% active; AID 504720; in the data active means activation above about 50%
Target sequence (P0AE70 whole entry, looked up): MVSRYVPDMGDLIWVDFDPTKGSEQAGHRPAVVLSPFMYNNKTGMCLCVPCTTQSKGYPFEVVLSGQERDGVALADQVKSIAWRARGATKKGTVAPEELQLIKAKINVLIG
VHR inh abs – inhibitors of human VHR1 phosphatase (DUSP3); P51452; recombinant VHR phosphatase, pNPP absorbance; inhibition, % at 13.3 µM; 290,000 tested, 0.52% active; AID 1654; in the data active means inhibition above about 50%
Target sequence (P51452 whole entry, looked up): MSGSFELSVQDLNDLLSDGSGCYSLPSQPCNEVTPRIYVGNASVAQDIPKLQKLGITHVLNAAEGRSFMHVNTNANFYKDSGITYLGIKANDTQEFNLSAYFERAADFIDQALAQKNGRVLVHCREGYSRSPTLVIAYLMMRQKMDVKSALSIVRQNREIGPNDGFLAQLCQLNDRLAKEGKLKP
Vc quorum ag – inducers of Vibrio cholerae quorum light production without autoinducers. AID 588436. 350,000 tested, 0.16% active. V. cholerae BH1578 lux reporter, luminescence, 6 h. activation, % at 18.7 µM; in the data active means activation mostly above about 9.7%, no sharp cut-off; inconclusive means no clear call, values can overlap the other calls; inactive means mostly below about 3.7%
SARS 3CLpro inh – SARS-CoV 3CLpro protease inhibition. recombinant SARS-CoV 3CLpro, quenched FRET peptide cleavage. inhibition, % at 6 µM. AID 1706. 290,000 tested, 0.14% active; in the data active means inhibition above about 12%
PfHsp40 yeast – rescue of PfHsp40-mediated yeast toxicity | S. cerevisiae expressing PfHsp40, growth rescue, ATP luminescence | growth rescue, % at 12.5 µM | 340,000 tested, 0.68% active | AID 504582; in the data active means growth rescue above about 28%, passing the limit was not always enough; inconclusive means no clear call, values can overlap the other calls;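 further: yeast W303a lacking pdr1 and pdr3 grown in galactose medium; growth measured after three days at 30 °C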
BJeLR lethal – BJeLR cell viability loss. BJeLR (HRASV12) viability, CellTiter-Glo ATP luminescence, 48 h. inhibition, % (concentration not given with the values). 300,000 tested, 0.17% active. AID 1554; in the data active means inhibition above about 50%; inconclusive means no clear call, values can overlap the other calls
The depositor's hits bear a star; i = inactive; ? = inconclusive; · = no result shown; + = active, no number. Only some compounds are listed: those with a hit (about 1.7% of all), similar ones and a draw of the others.

SMILES | MazEF act | VHR inh abs | Vc quorum ag | SARS 3CLpro inh | PfHsp40 yeast | BJeLR lethal
O=C1CSC(c2cccc([N+](=O)[O-])c2)N1Cc1ccccc1 (configuration not stated) | 6.2 | 62.9 | -0.6 | 5.2 | 1.2 | 9.4
Cc1ccc2nc(N3C(=O)C(O)=C(C(=O)c4cc5ccccc5o4)C3c3cccs3)sc2c1 (configuration not stated) | 79.9* | 2.7 | i | 4.6 | 1.8 | -0.6
CN(C)c1ccc(/C=C(/NC(=O)c2ccccc2)C(=O)NCCCn2ccnc2)cc1 | 73.6* | -5.0 | i | 7.5 | -0.8 | -8.4
COc1ccc(Cl)cc1C(=O)OCC(=O)Nc1cccnc1Cl | 0.5 | · | i | · | -0.6 | ·
CC1(C)CC2(CCO1)OC(=O)CC2C(=O)Nc1c(Cl)cccc1Cl (configuration not stated) | 8.4 | 2.5 | -0.7 | 6.6 | -1.4 | -5.4
O=C(O)Cn1cc2c(n1)CCCCC2 | -3.6 | -2.0 | · | -4.5 | 29.9* | -1.4
COc1ccc(CN2CCCC(C(=O)N3CCc4ccccc4C3)C2)cc1OC (configuration not stated) | 4.1 | 59.1* | -7.4 | 4.3 | 0.1 | 5.3
COc1cc(OC)c(NC(=S)Nc2cc(Cl)cc(Cl)c2)cc1Cl | 59.7* | -11.3 | -0.3 | 3.6 | 1.1 | 0.3
CC(C)CN(C(=O)CCC1CCCCC1)c1c(N)n(CC(C)C)c(=O)[nH]c1=O | 0.9 | · | -0.7 | · | -1.3 | ·
C=CCN(C(=O)C1=NN(C2CCS(=O)(=O)C2)C(=O)CC1)c1nc(-c2ccc([N+](=O)[O-])cc2)cs1 (configuration not stated) | 3.6 | 16.9 | -0.3 | 5.2 | 1.3 | 0.0
Cc1cccc(N2C(=O)c3cccc4c(N(C)CCO)ccc(c34)C2=O)c1 | 78.0* | 5.0 | -0.9 | -1.1 | 0.0 | -4.8
O=S(=O)(c1ccc(F)cc1)N1CCN(c2ccc(-c3ccccc3)nn2)CC1 | 63.1* | 37.1 | i | -2.4 | 0.9 | 3.0
CC(C)Cn1c(=O)n(C)c(=O)c2[nH]cnc21 | 1.1 | 10.4 | -3.0 | · | 37.3* | -2.2
Cc1cc(C)cc(NC(=O)CSc2nc3[nH]c(=O)cc(O)c3s2)c1 | 3.2 | 2.2 | -0.2 | 8.1 | 37.6* | -6.2
CCNC(=O)C1(C)CCCN(C(=O)Cc2ccc(OC)c(OC)c2)C1 (configuration not stated) | · | · | -0.2 | · | · | ·
O=C(O)/C=C/C(=O)c1ccc2c(c1)CCc1ccccc1-2 | -20.7 | · | i | · | 429.6* | 18.4
CCOc1ccc(C2NC(=O)Cc3cc(OC)c(OC)cc32)cc1 (configuration not stated) | 5.1 | -2.0 | -0.6 | -3.7 | -1.3 | -0.6
O=S(=O)(CCSc1nc2ccccc2o1)c1nc2ccccc2s1 | 1.3 | -1.0 | i | 1.7 | 9.5 | 16.0
COCCNC(=O)Cc1c(C)c2c(cc(C)c3c(C)coc32)oc1=O | 13.8 | · | i | -3.3 | -0.4 | -0.4
Cc1ccc(C(=O)Nc2cccc(-c3cnc4ccccc4n3)c2)cc1 | 5.3 | 11.7 | i | -1.4 | 1.4 | 1.1
CCOC(=O)N1CCC(N(CCN(C)C)C(=S)Nc2cc(C)cc(C)c2)CC1 | -10.9 | 16.9 | -0.3 | 1.6 | -0.8 | -9.2
CCOC1=C(C#N)CC2(CC1)c1ccccc1-c1ccccc12 | -0.6 | · | i | · | 1.1 | ·
COc1ccc(/C(O)=C2/C(=O)C(=O)N(CCCN3CCOCC3)C2c2ccc(Cl)cc2)cc1 (configuration not stated) | -5.0 | · | i | · | · | ·
COc1ccc(CN(C)CC2CCCN(CCc3ccc(F)cc3)C2)c(OC)c1OC (configuration not stated) | 8.4 | 59.7* | -1.6 | -2.4 | -0.1 | 3.0
CCOC(=O)/C(C#N)=C/c1ccc(-c2ccsc2C(=O)OC)o1 | 4.6 | 52.7* | -0.3 | 2.4 | -0.3 | 8.8
SMILES | MazEF act | VHR inh abs | Vc quorum ag | SARS 3CLpro inh | PfHsp40 yeast | BJeLR lethal
CN(C)c1ccc(N/C=C/C(=O)c2ccc(F)cc2)cc1 | 105.0* | -5.0 | -1.0 | 1.6 | -1.0 | 5.2
Oc1ccc(Br)cc1-c1nc2cnccn2c1NC1CCCC1 | 0.1 | 2.9 | i | -3.8 | 9.4 | 3.0
Cn1nnnc1NCc1ccc(Cl)cc1 | 10.1 | 20.7 | · | -3.3 | -1.0 | -0.5
COc1cccc(CN2CC(C(=O)N3CCOCC3)CCC2=O)c1 (configuration not stated) | 8.7 | 52.7* | 7.1 | -1.0 | -0.7 | 5.9
C=C(C)CNC(=S)NNC(=O)c1ccc(Br)cc1 | 6.4 | 50.8* | i | 2.3 | 2.5 | 2.6
O=C1c2ccccc2NC(c2ccc(Cl)cc2Cl)N1O (configuration not stated) | -1.9 | -8.0 | -0.2 | -0.3 | 292.3* | 9.0
CC(C)COC(=O)C(C)Nc1n[nH]c(=S)[nH]c1=O (configuration not stated) | -6.4 | 21.7 | + | 4.4 | -0.6 | 1.1
OCCN(CCO)c1cc2c3ccccc3ccc2c2ccccc12 | 18.7 | · | i | · | 528.5* | ·
O=S(=O)(CCSc1ccccn1)c1nc2ccccc2s1 | -6.9 | 1.8 | i | 2.8 | 58.6* | -13.5
N#Cc1ccc(-c2ccc(C3Nc4ccccc4C(=O)N3O)o2)cc1 (configuration not stated) | 4.6 | · | -8.1 | · | 11.8 | ·
CC1CN(S(=O)(=O)c2ccc(C(=O)NCCCn3ccnc3)cc2)CC(C)O1 (configuration not stated) | -11.6 | -8.5 | -0.1 | 0.4 | · | 70.8*
CCOc1ccc(N=Cc2c(C)[nH]n(-c3nc4ccccc4[nH]3)c2=O)cc1 | 4.5 | 7.6 | -0.4 | 0.6 | -3.5 | 64.9*
CCN(CC)CC1C(=O)N(c2ccc(OC)cc2)C1c1ccccc1 (configuration not stated) | 9.6 | -5.3 | 0.4 | 4.6 | 0.5 | 11.6
CCNC(=S)N/N=C/c1sc(N2CCCCC2)nc1-c1cccs1 | 257.2* | -8.5 | -0.2 | -4.4 | -1.1 | 6.2
NC(=O)c1ccc(NC(=O)C2CCCO2)cc1 (configuration not stated) | 1.9 | 15.7 | -6.7 | 1.9 | -0.4 | 0.1
Cc1ccc(Cn2c(SCC(=O)NCC3CCCO3)nc3c2c(=O)n(C)c(=O)n3C)cc1 (configuration not stated) | 10.9 | 0.9 | i | 0.6 | -0.8 | -0.5
C=CCC[C@@H](Cc1ccc(F)cc1)C(=O)OC[C@H]1CCCN1C(=O)[C@@H](CC=C)CC(=O)N[C@H](CO)Cc1ccccc1 | 1.0 | · | i | · | 38.6* | ·
CCn1cc(/C=N\NC(=O)c2ccc3c(c2)c(C)c(C)n3Cc2ccccc2)c(C)n1 | -0.8 | -8.8 | i | 9.3 | 71.7* | 35.2
OCC1(CC2CCCCO2)CCN(C/C=C/c2ccccc2)CC1 (configuration not stated) | 8.7 | -3.9 | -0.3 | 5.7 | -1.6 | -5.8
C[C@@H]1O[C@@H](O[C@H]2C[C@@H](O)[C@]3(CO)[C@H]4[C@H](O)C[C@]5(C)[C@@H](C6COC(=O)C6)CC[C@]5(O)[C@@H]4CC[C@]3(O)C2)[C@H](O)[C@H](O)[C@H]1O (some centres not stated) | -3.3 | 16.3 | 1.2 | -1.1 | 0.2 | 71.5*
O=C(O)c1cc(-c2ccc(N3CCOCC3)cc2)nn1-c1ccc(F)cc1F | 1.8 | 4.7 | i | -0.3 | 40.0* | -4.8
C[C@@H]1C[C@H]2OC(=O)C3(CO3)[C@H]2[C@H](O)[C@]2(C)C(=O)C3OC3[C@@H]12 (some centres not stated) | · | -0.3 | · | · | · | 72.9*
